Reference: PubChem BioAssay AID2315 (National Center for Advancing Translational Sciences (NCATS), 2010)
Hit rate of the full screen: of about 290,000 compounds, about 27,000 (9.3%) were called active. Only a selection was taken, and actives are over-represented in it overall. Unmarked numbers belong to inactive results. Rule as the data show it: active = inhibition mostly above about 28% (no sharp cut-off); inactive = mostly below about 43%.

Experiment: A qHTS for Small Molecule Inhibitors of Shiga Toxin; also: 0% is about no effect
Settings: Vero cells, Shiga toxin protein synthesis inhibition reporter; at 38.7 µM, active compounds read high

| Structure (SMILES) | inhibition |
| --- | --- |
| CC(Oc1cccc(NC(=O)c2cccs2)c1)C(=O)c1ccccc1 (stereo not drawn) | 36.4% |
| COC(=O)c1cccc(NS(C)(=O)=O)c1 | 7.52% |
| COc1ccc(CCN(C)C(=O)C23CC4CC(CC(Cl)(C4)C2)C3)cc1OC | -8.99% |
| CC(C)C[C@H]1CN=C(Nc2ccccc2)N1CC1CCCCC1 | 0.785% |
| COc1cc(C(=O)OCC(=O)NC(C)CCc2ccccc2)cc(OC)c1OC (stereo not drawn) | -9.96% |
| O=C(c1ccccc1)N1N=C(c2ccccc2O)CC1c1ccc(Br)cc1 (stereo not drawn) | 10.4% |
| CN(C)S(=O)(=O)c1ccc(N/C=C(\[N+](=O)[O-])S(=O)(=O)c2ccccc2)cc1 | -2.26% |
| CS(=O)(=O)C1=NN2C(=N)/C(=C\c3ccc(OCCOc4ccccc4)cc3)C(=O)N=C2S1 | 13.4% |
| Cc1cccc(N2C(=O)C3C(c4ccccc4)OC4(C(=O)c5ccccc5C4=O)C3C2=O)c1 (stereo not drawn) | -11.8% |
| N#Cc1ccc(CSc2nnc(-c3ccccn3)n2-c2ccc(Cl)cc2)cc1 | 9.81% |
| CCOc1cccc(NC(=O)C2CCCN(S(=O)(=O)c3ccc(OC)cc3)C2)c1 (stereo not drawn) | -14.4% |
| CCOC(=O)N1CCN(Cc2nc3cc(NC(C)=O)ccc3n2C)CC1 | -4.25% |
| Cc1ccc(N(Cc2ccc(C(=O)Nc3ccccc3C(=O)NCc3ccco3)cc2)S(C)(=O)=O)cc1C | -16.6% |
| CCc1ccc(/C=C2\SC(N3CCOCC3)=NC2=O)cc1 | 42.9% |
| COc1ccc(C2=Nn3c(nnc3-c3ccccc3O)SC2)cc1 | 42.8% (active) |
| COc1ccc(NCCc2ccccn2)cc1 | 85% (active) |
| COc1cccc(NC(=O)C2CCCN(c3ncnc4c3nc3n4CCCCC3)C2)c1 (stereo not drawn) | -3.78% |
| Cc1cccc(NC(=O)Cn2cc(C(=O)c3ccco3)c3ccccc32)c1 | -14.6% |
| CCOc1ccc(NC(=S)N2CCC(NC(=O)c3ccccc3)CC2)cc1 | -10.8% |
| COc1ccccc1CN1CC(C(=O)NCCc2cn[nH]c2)CCC1=O (stereo not drawn) | 22% |
| COc1ccc(/C=N\NC(=O)c2sc(N)nc2C)cc1OC | 15.2% |
| Nc1ccc(Nc2ccccc2)cc1 | -17% |
| C=C1CCN(C(CC(C)C)C(=O)NCc2cc(OC)c(OC)c(OC)c2)S(=O)(=O)c2ccccc21 (stereo not drawn) | -0.34% |
| CS(=O)(=O)c1ccc2nc(NC(=O)c3ccc(Cl)nc3)sc2c1 | 70.7% (active) |
| Cc1cccn2c(=O)c(/C=C(\C#N)C(N)=O)c(N3CCCCCC3)nc12 | -3.79% |

| Structure (SMILES) | inhibition |
| --- | --- |
| COC(=O)c1cc(S(=O)(=O)Nc2ccc(C)c(F)c2)c[nH]1 | 9.13% |
| CCOc1ccccc1NC(=O)Cc1cccs1 | -4.91% |
| O=C(Cc1ccc(F)cc1)N/N=C/c1ccc2c(c1)OCO2 | 42.2% |
| Cc1ccc(COc2ccc(/C=N/NC(=O)CN3CCCCC3)cc2)cc1 | 87.5% (active) |
| Cn1nccc1C(=O)N1CCCC(C(=O)c2ccc(Oc3ccccc3)cc2)C1 (stereo not drawn) | -15.3% |
| COc1ccccc1CN1CCN(C(c2ccccc2)c2ccccc2)CC1 | -13% |
| O=C(CN(C(=O)CNC(=O)c1cccs1)c1cccc(F)c1)NC1CCCCC1 | -5.58% |
| COc1cc2c(cc1OC)C(C(=O)Nc1cc(C)c(OC)c(C)c1)CC(=O)N2 (stereo not drawn) | 7.56% |
| Cc1cc(F)ccc1NC(=S)NCCc1ccccc1 | 6.98% |
| CC1(C)C2CCC1(CS(=O)(=O)NCCc1c[nH]c3ccccc13)C(=O)C2 (stereo not drawn) | 23.7% |
| O=C(/C=C/c1ccc(Cl)cc1)NCCCn1ccnc1 | 63.2% |
| CCOc1ccc(S(=O)(=O)N2CCCC(C(=O)N3CCC(C(N)=O)CC3)C2)cc1Cl (stereo not drawn) | 15.1% |
| Cc1ccc(O)c(CNc2nc3ccccc3[nH]2)c1 | 30.6% |
| COc1ccc(-c2cc3ccc(OCc4nn[nH]n4)cc3oc2=O)cc1 | 10.3% |
| COc1ccc(S(=O)(=O)N2CCSCC2)cc1 | -9.94% |
| O=C(Nc1ccc(N2CCOCC2)cc1)c1ccc(-c2ccccc2[N+](=O)[O-])o1 | 46.4% (active) |
| COc1ccc(C(=O)COC(=O)c2ccc3ccccc3n2)cc1 | 28.4% |
| CC[C@H](C)[C@H](NC(=O)[C@H](Cc1ccc(O)cc1)NC(=O)[C@@H](NC(=O)[C@H](CCCN=C(N)N)NC(=O)[C@@H](N)CC(=O)O)C(C)C)C(=O)N[C@@H](Cc1cnc[nH]1)C(=O)N1CCC[C@H]1C(=O)N[C@@H](Cc1ccccc1)C(=O)O | 15% |
| CN(c1ccc(C(=O)NCCC2=CCCCC2)cc1)S(C)(=O)=O | 89.4% (active) |
| Oc1ccc(N=Cc2c(O)ccc3ccccc23)cc1 | 18.7% |
| CC(=O)C1=C(C)NC(=O)NC1c1ccc2c(c1)OCO2 (stereo not drawn) | 2.18% |
| Cc1cc(C)cc(C(=O)NC(CC(N)=O)c2ccc(N3CCC(N4CCCCC4)CC3)c([N+](=O)[O-])c2)c1 (stereo not drawn) | -3.41% |
| Cc1cc(C(=O)NNC(=S)Nc2ccccc2C)cs1 | 66.8% (active) |
| Cc1cccc(NC(=O)/C=C/c2ccc3c(c2)OCO3)n1 | 70.2% (active) |
| CCCCNC(=O)N1CCCC(N(C)CCc2ccc(OC)c(OC)c2)C1 (stereo not drawn) | -2.02% |

| Structure (SMILES) | inhibition |
| --- | --- |
| Cc1ccc(Cl)cc1NC(=O)COC(=O)CC(C)(C)C | -3.98% |
| Cc1cccn2c(=O)c(C=O)c(Nc3ccc(S(N)(=O)=O)cc3)nc12 | 3.64% |
| Cc1nnc(NC(=O)CCCOc2ccccc2)s1 | -8.1% |
| CCCCC(=O)NCc1ccc(F)cc1 | 21.3% |
| Cc1c2cnn(CC(=O)NCCCN3CC(C)CC(C)C3)c(=O)c2c(C)n1Cc1ccc(Cl)cc1 (stereo not drawn) | 10.2% |
| Cc1nn(C)cc1CNC(=O)Nc1ccc(Cl)cc1 | 58.7% (active) |
| COCCNC(=O)c1ccc(N2CCC3(CC2)OCCO3)c([N+](=O)[O-])c1 | 7.01% |
| COc1ccc(NC(=O)c2cccc(NC(=O)c3ccco3)c2)c(OC)c1 | 7.82% |
| Cc1ccc(OCCOCCOc2ccc(Br)cc2/C=N\NC(=O)c2ccncc2)cc1 | -5.78% |
| CCc1nnc(NS(=O)(=O)c2ccc(NC(=S)NC(=O)c3cccs3)cc2)s1 | -15.7% |
| CCN(CC)C(=O)c1sc2nc(-c3ccccc3)ccc2c1N | 165% (active) |
| CCc1ccc(NC(=O)C(=O)NNC(=O)c2cccs2)cc1 | 39.1% (active) |
| O=C(O)c1ccccc1-c1ccccc1C(=O)NCc1cccnc1 | -3.52% |
| O=C1CCC(C(=O)N2CCN(c3ccccc3Cl)CC2)CN1CC1CCCCC1 (stereo not drawn) | -2.81% |
| Cc1ccc(OCCOc2cccc(/C=N/NC(N)=O)c2)cc1 | 56.6% (active) |
| O=C(Oc1ccc(-c2nc(-c3ccccn3)no2)cc1)c1ccccc1 | 33% (active) |
| O=C(CSc1ccc(-c2ccco2)nn1)NCc1ccc2c(c1)OCO2 | 25% |
| Cc1ccc(N2CCN(C(=O)c3cccs3)CC2)c(C)c1 | 8.46% |
| C=CCn1c(SCC(=O)NC)nnc1C12CC3CC(CC(C3)C1)C2 | 13.7% |
| Clc1ccc(-c2nnc(SCc3nc4ccccc4s3)o2)cc1 | 61.6% (active) |
| O=C(N/N=C/c1cccnc1)c1ccc(NC(=O)c2ccc(F)cc2)cc1 | 12.4% |
| CC(C)CNC(=O)C(=O)Nc1ccc(N(C)C)cc1 | 55.1% (active) |
| C/C(=N\Nc1ncc(Cl)cc1Cl)c1ccc(S(=O)(=O)NCc2ccco2)cc1 | 144% (active) |
| Cc1ccc(-c2csc(N3CCN(c4cc5c(cc4Cl)nc(-c4ccncc4)n5CCOCCO)CC3)n2)cc1 | -3.86% |
| COc1ccc(CC(NC(C)=O)C(=O)NC2CCN(C(=O)c3ccc(Cl)cc3)CC2)cc1 (stereo not drawn) | -3.77% |

| Structure (SMILES) | inhibition |
| --- | --- |
| c1ccc(Nc2nc(-c3ccncc3)cs2)nc1 | 75.1% (active) |
| O=S(=O)(NCCCCCCNS(=O)(=O)c1c(F)cccc1F)c1ccc2c(c1)OCCO2 | -3.9% |
| CNc1nc(Nc2ccc(C)c(Cl)c2)nc(N)c1[N+](=O)[O-] | 68.3% (active) |
| CS(=O)(=O)c1ccc2nc(NC(=O)C3C4C=CC(C4)C3C(=O)O)sc2c1 (stereo not drawn) | 14.8% |
| COc1ccc(C(=O)/C=C/Nc2ccccn2)cc1 | -2.27% |
| CN1CCN(S(=O)(=O)c2ccc(NC(=O)c3ccco3)cc2)CC1 | 47.4% |
| CCN(CC)S(=O)(=O)c1ccc(Cl)c(C(=O)NCCN2CCOCC2)c1 | -6.97% |
| COC(=O)c1ccc(COC(=O)c2cnc(Cl)c(Cl)c2)cc1 | 87.3% (active) |
| Cc1ccc(F)cc1NC(=O)c1cccc(N(C)C)c1 | 116% (active) |
| O=C(O)c1ccc(S(=O)(=O)N2CCC(Cc3ccccc3)CC2)cc1 | -10.1% |
| Cc1nc2sc(C(=O)c3ccccc3)c(N)c2c2c1CCCC2 | 18.1% (active) |
| CCCCC[C@H]1CN(C2CCCCC2)C(=O)[C@@H]1CC(=O)NCc1ccc(OC)cc1 | -2.81% |
| O=c1c(-c2ccccc2Cl)c[nH]n1-c1ccccc1 | 9.18% |
| COc1ccccc1CNS(=O)(=O)CC12CCC(CC1=O)C2(C)C (stereo not drawn) | -4.21% |
| Cc1ccccc1CCNC(=O)C1CCC(=O)N(Cc2ccc(Cl)cc2)C1 (stereo not drawn) | 13.3% |
| CCOc1ccc(NC(=O)CCCCCN2C(=O)[C@@H]3Cc4ccccc4CN3C2=O)cc1 | 3.39% |
| COc1cccc(CNC(=O)CCCC(=O)Nc2cccc([N+](=O)[O-])c2)c1 | -12.3% |
| N#Cc1ccc(/C=C2\CCn3c2nc2cc(C(=O)O)ccc2c3=O)cc1 | -9.62% |
| C/C(=N\NC(=O)CNC(=O)C(c1ccccc1)c1ccccc1)c1ccc(C)cc1 | -1.4% |
| CCOc1ccc(NC(=O)C/C(C)=N/NC(=O)Cc2cccs2)cc1 | 2.74% |
| O=C(O)c1ccc(S(=O)(=O)N2CCOCC2)o1 | -9.6% |
| CCOc1cc(-c2cc(-c3ccc(NC(C)=O)cc3)nc(N)c2C#N)ccc1O | -1.91% |
| CCN(C(=O)COC(=O)c1ccc(COc2ccc3c(C)cc(=O)oc3c2)cc1)C1CCS(=O)(=O)C1 (stereo not drawn) | 33% |
